For 5 compounds, composite z-score and z-score results are on record in PubChem BioAssay.

Assay [1] in a line: compounds binding Alexa647 anti-His antibody – biochemical, small-molecule microarray, 635 nm fluorescence, artefact control for SMM control protein annotation, primary screen (AID 1128).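 Also: score merges feature fluorescence with signal-to-noise for each printed compound spot.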 To be noted: higher = more signal.
Assay [2] deals with Human papillomavirus type 1a E7 protein (residues 1-88). The experiment in a line: HPV1a E7 small-molecule binders, primary screen, biochemical, small-molecule microarray, residues 1-88, 635 nm (AID 1129). To be noted: small-molecule microarray binding, fluorescence 635 nm; higher = more signal.
Assay [3] has as its target Focal adhesion kinase 1 (Homo sapiens) (UniProt Q05397). The experiment in a line: PTK2 protein binding on printed compound slides – biochemical, small-molecule microarray, 635/667 nm fluorescence, BSA, DTT, primary screen (AID 1130).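 Also: composite of spot emission at 667 nm and signal to noise over triplicate slides.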 To be noted: 635 nm fluorescence, higher = more signal.
The test system of assay [4] is Fibrinogen (Alexa647-labelled). The experiment in a line: Alexa647-fibrinogen binding to printed small molecules – biochemical, small-molecule microarray, 635/667 nm fluorescence, artefact control for SMM control-protein annotation, profiling panel (AID 1131).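 Also: z-score merges 667 nm fluorescence with per-spot signal-to-noise over triplicate slides.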 To be noted: fibrinogen-A647 binding fluorescence, higher = more signal.
In assay [5] the target is Follistatin (Homo sapiens) (UniProt P19883). The experiment in a line: FST protein binding to printed compounds – biochemical, small-molecule microarray, 635/667 nm fluorescence, primary screen (AID 1132). To be noted: 635 nm fluorescence, higher = more signal.
Chain of Follistatin (Homo sapiens) (P19883 whole entry, looked up): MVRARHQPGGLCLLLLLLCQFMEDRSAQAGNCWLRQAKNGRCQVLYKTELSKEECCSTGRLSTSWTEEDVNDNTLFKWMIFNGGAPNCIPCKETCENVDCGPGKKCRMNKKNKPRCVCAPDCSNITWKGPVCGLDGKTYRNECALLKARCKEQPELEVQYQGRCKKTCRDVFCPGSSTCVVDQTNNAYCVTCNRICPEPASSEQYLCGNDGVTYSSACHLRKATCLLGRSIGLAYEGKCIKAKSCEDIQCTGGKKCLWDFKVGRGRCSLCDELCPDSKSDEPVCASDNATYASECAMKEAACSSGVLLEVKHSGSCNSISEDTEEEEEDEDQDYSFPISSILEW
In assay [6] the target is Fibroblast growth factor 2 (Homo sapiens) (UniProt P09038). The experiment in a line: basic fibroblast growth factor binding to printed compounds – biochemical, small-molecule microarray, 635/667 nm fluorescence, primary screen (AID 1133). To be noted: FGF2, fluorescence 635/667, higher = more signal.
Chain of Fibroblast growth factor 2 (Homo sapiens) (P09038 whole entry, looked up): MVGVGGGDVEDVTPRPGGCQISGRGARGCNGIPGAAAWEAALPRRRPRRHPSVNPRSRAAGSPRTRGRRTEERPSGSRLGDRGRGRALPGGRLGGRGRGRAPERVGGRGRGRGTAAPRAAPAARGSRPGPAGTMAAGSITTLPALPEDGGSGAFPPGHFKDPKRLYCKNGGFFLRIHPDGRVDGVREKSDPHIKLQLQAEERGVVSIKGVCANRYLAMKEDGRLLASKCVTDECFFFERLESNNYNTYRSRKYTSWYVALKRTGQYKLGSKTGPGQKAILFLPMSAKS
Assay [7] in a line: JC-1 mitochondrial potential readout, lung cancer cells – cell-based, A549, JC-1 fluorescence, basal, 24 h, 100 nL, profiling panel (AID 1138).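 Also: A549 lung adenocarcinoma cells under basal conditions with no added stimulus; test concentration not given here.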 To be noted: higher = more signal.
A further assay deals with Lefty1. The experiment in a line: Lefty1 protein binding to printed compounds – biochemical, small-molecule microarray, 635/667 nm fluorescence, primary screen (AID 1139). To be noted: fluorescence 635/667, higher = more signal.
Assay [8] deals with wheat germ agglutinin (Triticum aestivum), Alexa647-labelled. In words: Alexa647-WGA lectin binding to printed small molecules – biochemical, small-molecule microarray, 635/667 nm fluorescence, artefact control for SMM control-protein annotation, profiling panel (AID 1140).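 Also: score merges 667 nm feature emission with signal to noise over triplicate slides.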 To be noted: WGA-A647 binding, 635 nm fluorescence, higher = more signal.
Assay [9] deals with Luciferin 4-monooxygenase (Photinus pyralis) (UniProt P08659). The experiment in a line: inhibition of purified Photinus pyralis luciferase – biochemical, luminescence, purified enzyme, 2006 set, primary screen (AID 1141).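 Also: cell-free assay with purified firefly luciferase at 100 ng per well in PBS; test concentration not given here.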 To be noted: purified firefly luciferase, SteadyGlo luminescence, 30 min; higher = more signal, called active from +8 up or from −8 down.
Chain of Luciferin 4-monooxygenase (Photinus pyralis) (P08659 whole entry, looked up): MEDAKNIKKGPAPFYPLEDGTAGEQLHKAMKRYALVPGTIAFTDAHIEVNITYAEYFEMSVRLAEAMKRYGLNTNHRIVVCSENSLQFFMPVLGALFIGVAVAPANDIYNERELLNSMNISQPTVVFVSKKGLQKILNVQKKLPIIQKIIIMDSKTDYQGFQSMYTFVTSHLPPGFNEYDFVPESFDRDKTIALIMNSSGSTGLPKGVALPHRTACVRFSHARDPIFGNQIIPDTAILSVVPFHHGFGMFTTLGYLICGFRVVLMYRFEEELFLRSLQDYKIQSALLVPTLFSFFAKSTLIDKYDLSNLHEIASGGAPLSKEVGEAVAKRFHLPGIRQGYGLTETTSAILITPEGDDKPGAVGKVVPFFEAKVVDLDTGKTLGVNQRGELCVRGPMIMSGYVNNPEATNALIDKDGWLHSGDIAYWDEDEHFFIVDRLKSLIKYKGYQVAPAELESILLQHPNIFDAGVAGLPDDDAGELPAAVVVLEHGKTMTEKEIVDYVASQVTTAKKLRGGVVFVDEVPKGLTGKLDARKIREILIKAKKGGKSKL
In assay [10] the test system is Wnt5a (protein binding on small-molecule microarray). The experiment in a line: small molecules binding Wnt5a protein – biophysical, small-molecule microarray, 635/667 nm fluorescence, primary screen (AID 1142).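 Also: fluorescence read at 667 nm with signal to noise per printed feature.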 To be noted: 635 nm fluorescence, higher = more signal.
Assay [11] is described as follows: ATP-based viability of Huh7 replicon cells – cell-based, CellTiter-Glo luminescence, basal, 48 h, cytotoxicity control for HCV replication inhibitor project, primary screen (AID 1143).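 Also: Huh7 hepatoma cells carrying a hepatitis C replication reporter with no stimulus; test concentration not given here.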 To be noted: higher = more signal, called active from +8 up or from −8 down.
Assay [12] can be described thus: Pseudomonas biofilm growth suppression – PAO1 strain, BacTiter-Glo luminescence, LB-PBS, primary screen (AID 1144). To be noted: P. aeruginosa PAO1 biofilm, 12 h, higher = more signal.
Assay [13] in a line: basal CRE-LacZ reporter activity in PC12 – cell-based, unstimulated, primary screen (AID 1145). To be noted: no forskolin, luminescence, 4.5 h, higher = more signal, called active from +8 up or from −8 down.
Assay [14] in a line: forskolin-driven CRE-LacZ activity in PC12 – cell-based, CRE-LacZ reporter, forskolin-stimulated, primary screen (AID 1146).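 Also: PC12 cells with 6xCRE LacZ reporter stimulated by forskolin 10 µM; beta-galactosidase reporter signal reflecting CREB driven transcription.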 To be noted: luminescence, 4.5 h, higher = more signal, called active from +8 up or from −8 down.
Assay [15] has as its target Streptavidin (Streptomyces avidinii) (UniProt P22629). The experiment in a line: compounds binding control protein streptavidin – biophysical, small-molecule microarray, 635/667 nm fluorescence, artefact control for SMM compound annotation, primary screen (AID 1147).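 Also: signal reflects streptavidin binding to arrayed compounds as a control protein.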 To be noted: higher = more signal.
The nature of assay [16]: probe aInhba binding on compound microarray – biochemical, small-molecule microarray, 635/667 nm fluorescence, primary screen (AID 1148).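 Also: score merges 667nm spot fluorescence with signal-to-noise for antibody binding to printed compounds.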 To be noted: higher = more signal.
For assay [17], the target named is Torsin-1A (Homo sapiens) (UniProt O14656). In words: TOR1A wild-type binding on microarray – cell lysate, small-molecule microarray, lysate, 635/667 nm, primary screen (AID 1149). To be noted: COS7 hTOR1A-WT lysate, 635 nm fluorescence, higher = more signal.
Chain of Torsin-1A (Homo sapiens) (O14656 whole entry, looked up): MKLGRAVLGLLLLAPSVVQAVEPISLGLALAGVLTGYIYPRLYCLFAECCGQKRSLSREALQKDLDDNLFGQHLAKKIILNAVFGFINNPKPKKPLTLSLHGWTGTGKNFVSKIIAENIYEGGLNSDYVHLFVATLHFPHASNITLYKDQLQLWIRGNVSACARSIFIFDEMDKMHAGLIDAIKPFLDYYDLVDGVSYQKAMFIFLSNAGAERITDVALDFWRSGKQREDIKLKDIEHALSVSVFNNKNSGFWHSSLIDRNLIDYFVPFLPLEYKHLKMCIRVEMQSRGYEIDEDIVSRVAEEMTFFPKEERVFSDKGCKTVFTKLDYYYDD
Assay [18] shares this target. The experiment in a line: torsin A mutant lysate binding on microarrays – cell lysate, small-molecule microarray, COS7 lysate, 635/667 nm fluorescence, primary screen (AID 1150).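 Also: score pools 667 nm emission and signal to noise measuring lysate protein binding.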 To be noted: COS7 hTOR1A mutant lysate, 635 nm fluorescence, higher = more signal.
For assay [19], the system named is Sonic hedgehog protein (Shh). The experiment in a line: Sonic hedgehog microarray binding compounds – biochemical, small-molecule microarray, 635/667 nm fluorescence, primary screen (AID 1151).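 Also: Shh protein binding to compounds spotted on small-molecule microarray slides; score combines spot fluorescence intensity with signal-to-noise across triplicate slides.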 To be noted: 635 nm fluorescence, higher = more signal.

Calls of active or inactive are those of the source. Unless noted, no rule for the calls is given here.

Chain of Focal adhesion kinase 1 (Homo sapiens) (Q05397 whole entry, looked up): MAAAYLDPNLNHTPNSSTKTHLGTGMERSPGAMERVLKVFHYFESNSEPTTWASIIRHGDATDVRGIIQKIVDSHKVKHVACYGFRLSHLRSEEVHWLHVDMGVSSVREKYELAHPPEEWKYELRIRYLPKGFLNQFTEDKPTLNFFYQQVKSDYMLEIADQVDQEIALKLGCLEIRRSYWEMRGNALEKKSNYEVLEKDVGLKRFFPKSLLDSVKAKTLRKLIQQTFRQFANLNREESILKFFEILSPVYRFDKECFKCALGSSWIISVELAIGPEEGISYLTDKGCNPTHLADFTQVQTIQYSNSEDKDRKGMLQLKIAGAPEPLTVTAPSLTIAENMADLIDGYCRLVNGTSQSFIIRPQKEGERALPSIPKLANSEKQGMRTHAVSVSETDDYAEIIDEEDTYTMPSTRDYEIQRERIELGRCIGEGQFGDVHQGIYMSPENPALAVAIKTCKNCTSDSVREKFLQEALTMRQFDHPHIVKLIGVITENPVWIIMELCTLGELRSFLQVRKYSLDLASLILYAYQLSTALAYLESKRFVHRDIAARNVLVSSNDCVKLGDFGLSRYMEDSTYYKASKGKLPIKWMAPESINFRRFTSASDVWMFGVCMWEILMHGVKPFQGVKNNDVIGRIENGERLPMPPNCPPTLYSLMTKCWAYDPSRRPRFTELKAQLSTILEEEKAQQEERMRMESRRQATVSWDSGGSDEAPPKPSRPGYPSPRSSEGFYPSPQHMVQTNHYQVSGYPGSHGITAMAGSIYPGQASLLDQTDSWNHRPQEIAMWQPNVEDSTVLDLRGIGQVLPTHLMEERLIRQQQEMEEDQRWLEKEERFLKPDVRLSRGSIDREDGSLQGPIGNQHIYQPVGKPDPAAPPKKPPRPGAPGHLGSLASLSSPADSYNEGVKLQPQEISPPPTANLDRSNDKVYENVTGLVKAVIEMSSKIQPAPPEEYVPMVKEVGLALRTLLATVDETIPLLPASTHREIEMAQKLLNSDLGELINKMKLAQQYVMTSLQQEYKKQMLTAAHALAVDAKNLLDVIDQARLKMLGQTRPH
Chain of Streptavidin (Streptomyces avidinii) (P22629 whole entry, looked up): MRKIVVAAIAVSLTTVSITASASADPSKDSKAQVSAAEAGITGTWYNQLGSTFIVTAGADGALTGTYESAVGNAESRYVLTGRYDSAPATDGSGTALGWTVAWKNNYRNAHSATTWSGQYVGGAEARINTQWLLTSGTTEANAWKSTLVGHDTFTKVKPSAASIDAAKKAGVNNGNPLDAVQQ

On to `C=CCC(OC(C)=O)[C@@H]1[C@@H](N(Cc2ccc(-c3cccc(C(F)(F)F)c3)o2)C(=O)c2ccc(C)cc2)c2cc(OCCCO)ccc2N1C(=O)c1ccc2ccccc2c1` (stereo not given in full), for which the composite z-score in assay [1] was -0.276; in [2], -0.207; in [3] it was 0.187; in assay [4], 0.188; in assay [5], 0.908; in [6], 0.0013. In addition, the composite z-score is 0.398 in the assay on Lefty1; -0.0998 in assay [8]; 0.0344 in assay [10]; 0.203 in assay [15]; -0.024 in assay [16]; -0.361 in the assay with Torsin-1A (Homo sapiens) [17]. In addition, the composite z-score in the assay with Torsin-1A (Homo sapiens) [18] is -0.0628; in assay [19], 0.772. The z-score in [7] was 1.23; in assay [9], -0.0536 (inactive); in [11], -0.478 (inactive); in assay [12] it was -1.39 (inactive); in assay [13], -0.519 (inactive); in assay [14], 0.291 (inactive).

For `O=C1O[C@@H](c2ccccc2)[C@@H](c2ccccc2)N2[C@@H](c3ccc(O)cc3)[C@]3(C(=O)Nc4ccc(C#CC5=CCCCC5)cc43)[C@@H](C(=O)NC[C@H](O)c3ccccc3)[C@H]12`, the composite z-score in assay [1] was 0.219; in assay [2], 1.19; in [3], 0.134; in assay [4], 0.925; in assay [5] it was 1.45; in [6], 1.69. Further, the composite z-score was determined as 0.907 in the assay on Lefty1; 1 in assay [8]; 0.361 in assay [10]; 0.212 in assay [15]; 0.0833 in assay [16]; 0.675 in the assay with Torsin-1A (Homo sapiens) [17]. In addition, the composite z-score came to 0.677 with Torsin-1A (Homo sapiens) [18] and 1.48 in assay [19]. The z-score in assay [7] is -0.945; in assay [9], -1.38 (inactive); in [11], -3.48 (inactive); in assay [12], -1.16 (inactive); in assay [13] it was -0.0246 (inactive); in assay [14], -0.199 (inactive).

Regarding `COc1ccc([Si](C)(C)[C@H]2[C@H](CCn3cc([C@H](O)c4ccccc4)nn3)O[C@@]3(C(=O)N(Cc4ccc(N5C(=O)c6cccc7cccc5c67)cc4)c4ccccc43)[C@@H]2C)cc1`, the composite z-score in assay [1] is 0.107; in assay [2], 0.0893; in assay [3] it was -0.254; in assay [4], -0.153; in assay [5], -0.185; in assay [6] it was 0.768. For the same compound, the composite z-score in the assay on Lefty1 is -0.0986; in assay [8] it was 0.0681; in [10] it was -0.21; in assay [15], 0.618; in assay [16] it was -0.0791; with Torsin-1A (Homo sapiens) [17], -0.734. Moreover, the composite z-score with Torsin-1A (Homo sapiens) [18] is -0.35; in [19], 0.232. Moreover, the z-score in assay [7] was 2.81; in assay [9] it was -1.19 (inactive); in assay [11] it was -2.02 (inactive); in assay [12], -1.05 (inactive); in assay [13] it was 1.02 (inactive); in assay [14], -0.715 (inactive).

Regarding `[N-]=[N+]=Nc1ccccc1C[C@]1(C(N)=O)N=C(c2ccc(OCCCO)cc2)O[C@H]1c1ccccc1N=[N+]=[N-]`, the composite z-score is 1.91 in assay [1]; 1.21 in assay [2]; -0.0221 in assay [3]; 0.941 in assay [4]; 0.228 in assay [5]; 0.132 in [6]. Further, the composite z-score in the assay on Lefty1 was -0.24; in assay [8], 0.448; in assay [10], 0.611; in assay [15], 1.22; in assay [16], 0.189; in the assay with Torsin-1A (Homo sapiens) [17] it was 0.747. In addition, the composite z-score was 0.986 with Torsin-1A (Homo sapiens) [18] and -0.191 in assay [19]. For the same compound, the z-score is -0.777 in assay [7]; -4.76 (inactive) in assay [9]; -4.95 (inactive) in [11]; -0.783 (inactive) in [12]; 1.6 (inactive) in [13]; -1.25 (inactive) in assay [14].

Take `CC(C)C(=C=CC[C@H](O)c1ccc(OCCO)cc1)C[C@H](O)c1ccccn1`: the composite z-score in assay [1] is 0.923; in assay [2], 0.955; in assay [3], 0.104; in [4], 0.3; in [5], 0.135; in assay [6], -0.139. The composite z-score in the assay with Lefty1 was 0.334; in assay [8] it was 0.0804; in assay [10], 0.149; in [15], -0.573; in [16] it was -0.0986; with Torsin-1A (Homo sapiens) [17] it was 0.743. Moreover, the figures for the composite z-score (with Torsin-1A (Homo sapiens) [18]; in assay [19]) were 0.995 and 0.823, respectively. Moreover, the z-score in assay [7] is 1.51; in assay [9] it was -2.27 (inactive); in assay [11], -1.8 (inactive); in [12] it was -0.576 (inactive); in assay [13] it was 5.48 (inactive); in assay [14], -1.06 (inactive).
